Assay outcomes from PubChem.
Compounds with a hit are over-represented: about 10% of the library has one in this group of screens.
NPR1 antag – antagonists of human natriuretic peptide receptor Npr1 | HEK293 hNpr1 GloSensor cGMP, ANP-stimulated luminescence | Potency, µM (series often up to 46.3 µM), inactives show at the highest dose activity change, negative = inhibition, hits mostly inhibitors | hit rate 1.6% among 76,000 | AID 1347048; calls by dose curve; also: nearly all actives have a fitted effect of over 60% in size
Target sequence (P16066 whole entry, looked up): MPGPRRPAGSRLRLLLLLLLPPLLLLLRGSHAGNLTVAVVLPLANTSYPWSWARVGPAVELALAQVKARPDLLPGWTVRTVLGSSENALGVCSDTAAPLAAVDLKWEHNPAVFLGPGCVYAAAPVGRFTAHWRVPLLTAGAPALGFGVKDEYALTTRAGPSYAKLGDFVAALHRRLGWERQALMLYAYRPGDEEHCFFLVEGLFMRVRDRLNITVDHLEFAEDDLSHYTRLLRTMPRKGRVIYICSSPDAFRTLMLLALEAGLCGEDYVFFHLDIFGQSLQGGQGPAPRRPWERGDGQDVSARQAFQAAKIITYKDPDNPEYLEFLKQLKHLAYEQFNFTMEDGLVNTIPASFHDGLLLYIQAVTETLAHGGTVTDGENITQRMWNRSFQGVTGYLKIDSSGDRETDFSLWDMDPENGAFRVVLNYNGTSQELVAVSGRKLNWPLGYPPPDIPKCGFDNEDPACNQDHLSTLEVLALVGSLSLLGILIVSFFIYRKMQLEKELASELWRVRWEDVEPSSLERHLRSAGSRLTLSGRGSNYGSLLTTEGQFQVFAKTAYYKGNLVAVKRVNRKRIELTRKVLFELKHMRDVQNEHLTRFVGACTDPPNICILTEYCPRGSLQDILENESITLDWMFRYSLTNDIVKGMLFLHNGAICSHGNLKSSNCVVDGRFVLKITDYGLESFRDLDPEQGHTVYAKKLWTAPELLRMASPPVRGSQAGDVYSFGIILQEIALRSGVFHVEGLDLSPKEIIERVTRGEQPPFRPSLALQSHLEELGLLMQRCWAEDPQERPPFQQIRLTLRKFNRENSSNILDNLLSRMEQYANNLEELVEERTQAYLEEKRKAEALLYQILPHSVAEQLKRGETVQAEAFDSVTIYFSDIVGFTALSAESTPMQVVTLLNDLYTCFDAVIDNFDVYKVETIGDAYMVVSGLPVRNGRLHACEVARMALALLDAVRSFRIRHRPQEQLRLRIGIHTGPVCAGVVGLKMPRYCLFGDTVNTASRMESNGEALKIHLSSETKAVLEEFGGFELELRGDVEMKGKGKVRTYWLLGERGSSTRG
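Compound pre-incubated 30 min at room temperature on GloSensor-loaded HEK293 cells stably carrying hNpr1 and the pGS-40F cGMP biosensor. Stimulation uses hNppA at 0.1 nM final; luminescence is taken at baseline and 20 min post-agonist.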
FLuc inh – inhibitors of firefly (Photinus pyralis) luciferase | Potency, µM (titrated, usually from 115 µM), usual class: inhibitors | P08659 | purified P. pyralis luciferase, luminescence, biochemical | hit rate 2.5% among 76,000; also: nearly all actives have a fitted effect of over 65% in size
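Luminescence read by CCD imager after adding enzyme (10nM final) to wells holding compound, titrated in qHTS. Substrates 10uM each D-luciferin and ATP; buffer 50mM Tris acetate pH 7.5, 10mM Mg acetate, Tween-20, BSA.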
GPT2 inhibitor – GPT2 alanine aminotransferase inhibition; Potency, µM (highest dose often 57.7 µM), for the others: top-dose activity change, negative = inhibition, usual class: inhibitors; Q8TD30; Recombinant GPT2, coupled pyruvate oxidase/HRP Amplex Red fluorescence; hit rate 0.25% among 100,000; also: nearly all actives have a fitted effect of over 60% in size
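Recombinant GPT2 (10ng/uL) with 250uM a-KG and 2mM L-alanine, 30 min at room temperature, in HEPES pH 7.5 buffer. Pyruvate detected by pyruvate oxidase/HRP/Amplex Red fluorescence after 30 min in the dark; AOA (50uM) as positive control.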
HEK cytotox – cytotoxic compounds in HEK 293 cells. hit rate 6.6% among 94,000. Potency, µM (highest dose often 115 µM), inactives show at the top dose activity change, negative = cytotoxicity, usual class: inhibitors. HEK 293 viability, ATP luminescence (CellTiter-Glo), 48-72 h; also: nearly all actives have a fitted effect of over 60% in size
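Pintool-delivered compounds were incubated with HEK 293 cells (250 cells/well) at 37 degree Celsius for 48 or 72 hr. ATP-dependent luminescence (CellTiter-Glo) then reported remaining viable cells.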
3T3 cytotox – cytotoxic compounds in NIH 3T3 cells. NIH 3T3 viability, CellTiter-Glo ATP luminescence, 48-72 h. Potency, µM (titrated, usually from 96.7 µM), for inactives: at the highest dose activity change, negative = cytotoxicity, most hits filed as inhibitors. hit rate 4.3% among 94,000. AID 1345082; also: nearly all actives have a fitted effect of over 55% in size
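NIH 3T3 cells at 400 cells/well received 23 nL of compound by pintool and were incubated 48 or 72 h at 37 °C. Viability was read as ATP-coupled CellTiter-Glo luminescence.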
* hit, by the source's call; i = inactive; ? = inconclusive; · = no result given; ! = repeats disagree; [ ] = dose if it differs, or a comment. Unless noted, calls follow the shape of the dose curve; as a rule, active = well fitted curve in the direction sought with a large enough effect; inconclusive = small, poorly fitted or top-dose-only effect, or another doubt; inactive = no such curve, though single readings can be large; an effect the other way counts as inactive or inconclusive. % is scaled to controls: 0 for no effect and ±100 for the full control effect; potency is read from the fitted curve at half-maximal effect.

SMILES	NPR1 antag	FLuc inh	GPT2 inhibitor	HEK cytotox	3T3 cytotox
COc1ccc(-c2cc(-c3cccnc3)c3cncn3c2)cn1	-9%[70.6 µM]	i	-21%[88.5 µM]	?	?
Cc1ccc(C(=O)N2CC(N3C(=O)c4c(c(C)nn4-c4ccccc4)C3C)C2)cc1 (stereo not drawn)	·	·	·	-19%	-28%
COCc1ccc2c(c1)c(OC(C)(C)C(=O)Nc1ccccn1)nn2CCC(C)C	-21%[70.6 µM]	i	1%[88.5 µM]	89µM*	45µM*
Cc1ccc(-c2cc(N3CCCN(C(=O)c4ccc5c(c4)OCO5)CC3)n[nH]2)cc1C	-16%	i	?	?	?
CN1CC2(CCCN(CC3CC3)C2)c2cc(C(=O)NCCOc3ccccc3)ccc21 (stereo not drawn)	-2%[70.6 µM]	i	-2%[88.5 µM]	100µM*	79µM*
COc1ccc(-c2noc([C@@H]3CCCN3C(=O)Cc3ccccc3Cl)n2)cc1OC	-4%	i	-24%	?	?
COc1ccccc1-c1cccc(CN2CCCC(C(=O)NCc3ccc(C(F)(F)F)cc3)C2)c1 (stereo not drawn)	·	·	?	18µM*	22µM*
COc1ccc(CN2CC(c3ncc4c(-c5ccccc5)nccn34)C2)cc1O	-25%[70.6 µM]	i	0%[88.5 µM]	?	89µM*
CC(C)(C)c1ccc(-c2cc(C[C@H]3CNCC[C@H]3CC(=O)NCc3cccs3)no2)cc1	-8%	i	?	18µM*	?
COc1ccc(NC(=O)NC[C@H]2O[C@H](Cc3cc(-c4cccc(O)c4)on3)CC[C@@H]2O)cc1	11µM*	?	i	-16%	-17%
COCCC1(N(C)C)CCN(C(=O)Cc2ccccc2)CC1	4%	i	i	0%	i
Cn1c([C@H]2CCN(Cc3ccc(Cl)cc3)C2)nc2ccccc21	?	i	i	?	100µM*
O=C(Cc1ccc(F)cc1)N1CCN(c2nccc(Nc3ccccc3F)n2)CC1	·	·	-1%	18µM*	18µM*
Oc1cccc(-c2cnc3n[nH]c(-c4ccccc4)c3n2)c1	-14%[70.6 µM]	i	i	?	-22%[174 µM]
O=C(C[C@@H]1CCNC[C@@H]1Cc1cc(CC2CCCCC2)on1)NCc1ccco1	?	i	i	45µM*	100µM*
CCOC(=O)CNC(=O)c1ccc2c(c1)N(S(C)(=O)=O)CC2	-1%	i	-5%	12%	i
COc1ccc(NC(C)=O)cc1NC(=O)Cn1nc2c(cc1=O)CCCC2	4%	i	i	11%	i
CC(C)CCN1CCn2c(nn(-c3cccc(Cl)c3)c2=O)C1	·	·	-11%	?	?
CCc1ccccc1NC(=O)Cn1c(N2CCc3ccccc3C2)nc(C)cc1=O	?	i	?	?	18µM*
O=C(NCCNC(=O)c1ccc(Cl)nc1)c1ccc(-c2cncnc2)cc1	·	·	·	?	-15%
COc1ccc(CCN(Cc2ccccc2F)CC2(O)CCCNC2)cc1 (stereo not drawn)	-25%	i	-13%	25µM*	25µM*
O=C(NCC1(COc2cnccn2)C[C@@H](O)[C@@H](O)C1)N1CCOCC1 (stereo partly drawn)	-2%[70.6 µM]	i	i	2%[172 µM]	i
COc1ccc(-c2noc(-c3nc(-c4ccc(OC)c(OC)c4)no3)n2)cc1OC	1%	i	i	-1%	i
CC1(C)CC=C(c2cnc3ccccc3c2)c2cc(C(=O)Nc3ccc(C(=O)O)cc3)ccc21	·	·	1%	·	·
CCOc1ccccc1CNC(=O)c1c(C)sc2ccn(CC(C)C)c(=O)c12	-1%	i	-1%	?	?
Cc1ccc2c(C)c(C(=O)N(C)Cc3noc4c3CCCC4)oc2c1	-13%	i	-30%	45µM*	?
